# Experimental data taken from the supplement of paper PMC9262897, “Low-cost anti-mycobacterial drug discovery using engineered E. coli” (Nature Communications, 2022).
# Structures can show the parent of a compound that is named as a salt. ± gives the standard deviation of the averaged measurements.
# How the values were obtained:
# Assay in all cases: growth (OD600 after 10 h); higher = more growth (less inhibition)
# [1] = test system: E. coli TESEC Alr+ wild-type control; conditions: compound 0.1 mM; raw OD600 reference: median of DMSO wells 0.241, cell-free background 0.041
# Experimental: (§1)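 TESEC Mtb Alr E. coli, or the Alr+ wild-type control, in 384-well plates with Prestwick library compounds at 0.1 mM and 1% DMSO, across arabinose induction levels of 1E3 to 1E7 nM. Growth is read as OD600 after 10 h at 37 °C in triplicate biological replicates.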
# [2] = test system: E. coli TESEC Mtb Alr; conditions: compound 0.1 mM
# Experimental: as §1
# [3] = test system: E. coli TESEC Mtb Asd; conditions: compound 0.1 mM
# Experimental: (§2)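 TESEC E. coli strains in which the native enzyme is deleted and replaced by arabinose-inducible Mtb Asd, DapB, CysH or TrpD, each grown in its selective medium. Strains were screened against the Prestwick library at 0.1 mM and 1% DMSO in 384-well format at low and high arabinose induction. Growth is read as OD600 after 10 h in triplicate.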
# [4] = test system: E. coli TESEC Mtb DapB; conditions: compound 0.1 mM
# Experimental: as §2
# [5] = test system: E. coli TESEC Mtb Alr; conditions: compound 0.1 mM; remark: listed apart in the source
# Experimental: (§3)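 TESEC Mtb Alr E. coli (ΔaraC ΔtolC ΔentC Δalr ΔdadX, arabinose-inducible Mtb Alr) or the Alr+ wild-type control strain, grown in defined M9-fructose medium without D-alanine in 96-well plates with Prestwick library compounds at 0.1 mM and 1% DMSO. Low Alr induction is 0.1 µM arabinose and high induction is 10 mM arabinose.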
# [6] = test system: E. coli TESEC Alr+ wild-type control; conditions: compound 0.1 mM; raw OD600 reference: median of DMSO wells 0.49, cell-free background 0.052
# Experimental: as §3
# [7] = arabinose 1000 nM, raw OD600 reference: median of DMSO wells 0.294, cell-free background 0.041
# [8] = arabinose 10000 nM, raw OD600 reference: median of DMSO wells 0.264, cell-free background 0.041
# [9] = arabinose 100000 nM, raw OD600 reference: median of DMSO wells 0.201, cell-free background 0.041
# [10] = arabinose 1000000 nM, raw OD600 reference: median of DMSO wells 0.193, cell-free background 0.041
# [11] = arabinose 10000000 nM, raw OD600 reference: median of DMSO wells 0.146, cell-free background 0.041
# [12] = arabinose induction (level): High, raw OD600 reference: median of DMSO wells 0.331, cell-free background 0.041
# [13] = arabinose induction (level): Low, raw OD600 reference: median of DMSO wells 0.417, cell-free background 0.041
# [14] = arabinose induction (level): High, raw OD600 reference: median of DMSO wells […], cell-free background 0.041
# [15] = arabinose induction (level): Low, raw OD600 reference: median of DMSO wells 0.227, cell-free background 0.041
# [16] = arabinose 100 nM, raw OD600 reference: median of DMSO wells 0.413, cell-free background 0.052
# [17] = arabinose 10000000 nM, raw OD600 reference: median of DMSO wells […], cell-free background 0.052
Compound,growth [1],"growth [2, 7]","growth [2, 8]","growth [2, 9]","growth [2, 10]","growth [2, 11]","growth [3, 12]","growth [3, 13]","growth [4, 14]","growth [4, 15]","growth [5, 16]","growth [5, 17]",growth [6]
CN1[C@@H]2C[C@@H](OC(=O)[C@H](CO)c3ccccc3)C[C@H]1[C@@H]1O[C@@H]12 [Scopolamine hydrochloride],0.252 ± 0.0082,0.321 ± 0.023,0.292 ± 0.011,0.207 ± 0.012,0.182 ± 0.0041,0.157 ± 0.0084,0.469 ± 0.011,0.453 ± 0.025,0.201 ± 0.031,0.228 ± 0.03,0.408 ± 0.016,0.36 ± 0.01,–
C=C1CC[C@@]2(O)[C@H]3Cc4ccc(O)c5c4[C@@]2(CCN3CC2CC2)[C@H]1O5 [Nalmefene hydrochloride],0.238 ± 0.013,0.3098 ± 0.003,0.274 ± 0.0086,0.157 ± 0.0079,0.19 ± 0.005,0.1356 ± 0.0009,0.193 ± 0.041,0.328 ± 0.08,0.194 ± 0.028,0.226 ± 0.027,0.425 ± 0.007,0.327 ± 0.022,0.4625 ± 0.0046
NC(=O)CN1CCCC1=O [Piracetam],0.245 ± 0.0091,0.299 ± 0.0073,0.27 ± 0.0054,0.224 ± 0.034,0.184 ± 0.0072,0.15 ± 0.0043,0.302 ± 0.06,0.325 ± 0.092,0.202 ± 0.0067,0.208 ± 0.028,0.415 ± 0.011,0.346 ± 0.018,–
CCOC(=O)c1cncn1[C@H](C)c1ccccc1 [Etomidate],0.202 ± 0.0032,0.244 ± 0.0088,0.275 ± 0.013,0.214 ± 0.03,0.181 ± 0.01,0.14 ± 0.0078,0.43 ± 0.029,0.378 ± 0.076,0.225 ± 0.019,0.228 ± 0.013,0.41 ± 0.0073,0.341 ± 0.0035,–
Clc1ccc(C(OCCN2CCCCC2)c2ccccc2)cc1 (stereo unspecified) [Cloperastine hydrochloride],0.186 ± 0.0072,0.232 ± 0.0029,0.2462 ± 0.0014,0.174 ± 0.0052,0.0487 ± 0.0015,0.0546 ± 0.00059,0.113 ± 0.002,0.154 ± 0.0084,0.146 ± 0.012,0.163 ± 0.0059,0.4058 ± 0.0039,0.147 ± 0.085,–
O=c1[nH]c2ccccc2n1CCCN1CCC(n2c(=O)[nH]c3cc(Cl)ccc32)CC1 [Domperidone],0.129 ± 0.0039,0.183 ± 0.0075,0.214 ± 0.015,0.149 ± 0.0082,0.09803 ± 0.00075,0.124 ± 0.0039,0.1177 ± 0.0011,0.176 ± 0.018,0.137 ± 0.005,0.152 ± 0.0037,0.41 ± 0.0087,0.246 ± 0.0035,0.406 ± 0.011
C[C@]12N[C@H](Cc3ccccc31)c1ccccc12 [Dizocilpine maleate],0.2374 ± 0.0019,0.286 ± 0.009,0.273 ± 0.0096,0.158 ± 0.014,0.123 ± 0.0042,0.134 ± 0.0024,0.179 ± 0.014,0.415 ± 0.059,0.179 ± 0.019,0.18 ± 0.012,0.4169 ± 0.0029,0.304 ± 0.01,–
"NCC(CC(=O)O)c1ccc(Cl)cc1 (racemic) [Baclofen (R,S)]",0.248 ± 0.011,0.299 ± 0.0066,0.2703 ± 0.0017,0.22 ± 0.029,0.189 ± 0.0083,0.15 ± 0.007,0.392 ± 0.032,0.422 ± 0.029,0.219 ± 0.017,0.246 ± 0.04,0.408 ± 0.0092,0.361 ± 0.026,–
CC(=O)NC1CCSC1=O (racemic) [N-Acetyl-DL-homocysteine Thiolactone],0.253 ± 0.013,0.312 ± 0.021,0.2598 ± 0.0021,0.222 ± 0.031,0.185 ± 0.005,0.144 ± 0.0094,0.29 ± 0.041,0.451 ± 0.01,0.226 ± 0.0088,0.242 ± 0.019,0.402 ± 0.0097,0.35 ± 0.02,–
C[N+]1([O-])[C@@H]2C[C@@H](OC(=O)[C@H](CO)c3ccccc3)C[C@H]1[C@@H]1O[C@@H]12 (stereo partly specified) [Scopolamin-N-oxide hydrobromide],0.262 ± 0.013,0.3 ± 0.013,0.28 ± 0.0081,0.24 ± 0.027,0.19 ± 0.0068,0.165 ± 0.0072,0.334 ± 0.068,0.408 ± 0.035,0.221 ± 0.012,0.257 ± 0.025,0.411 ± 0.021,0.347 ± 0.018,–
CCC1(C)CC(=O)NC(=O)C1 [Bemegride],0.237 ± 0.0029,0.299 ± 0.023,0.253 ± 0.00095,0.227 ± 0.039,0.191 ± 0.0055,0.135 ± 0.0098,0.318 ± 0.043,0.46 ± 0.0049,0.2 ± 0.0046,0.23 ± 0.013,0.4 ± 0.019,0.363 ± 0.02,–
C[C@]12CC[C@H](O)C[C@@H]1CC[C@@H]1[C@@H]2CC[C@]2(C)C(=O)CC[C@@H]12 [Epiandrosterone],0.126 ± 0.0063,0.12 ± 0.0055,0.107 ± 0.0061,0.0943 ± 0.0019,0.0694 ± 0.0019,0.0859 ± 0.0011,0.0929 ± 0.015,0.168 ± 0.018,0.152 ± 0.021,0.136 ± 0.006,0.353 ± 0.043,0.109 ± 0.0099,–
C[C@]12C/C(=C/O)C(=O)C[C@@H]1CC[C@@H]1[C@@H]2CC[C@@]2(C)[C@H]1CC[C@]2(C)O [Oxymetholone],0.162 ± 0.002,0.293 ± 0.0078,0.241 ± 0.025,0.244 ± 0.014,0.101 ± 0.0039,0.177 ± 0.0058,0.124 ± 0.0085,0.226 ± 0.043,0.158 ± 0.013,0.194 ± 0.019,0.379 ± 0.019,0.252 ± 0.004,–
C[C@]12C[C@H]3S[C@H]3C[C@@H]1CC[C@@H]1[C@@H]2CC[C@]2(C)[C@@H](O)CC[C@@H]12 [Epitiostanol],0.248 ± 0.0036,0.291 ± 0.012,0.281 ± 0.0097,0.144 ± 0.011,0.15 ± 0.013,0.136 ± 0.0072,0.162 ± 0.018,0.337 ± 0.098,0.203 ± 0.01,0.21 ± 0.029,0.413 ± 0.014,0.265 ± 0.015,–
O=[N+]([O-])O[C@H]1CO[C@H]2[C@@H]1OC[C@H]2O[N+](=O)[O-] [Isosorbide dinitrate],0.243 ± 0.013,0.32 ± 0.014,0.263 ± 0.0089,0.217 ± 0.025,0.185 ± 0.0031,0.159 ± 0.0026,0.476 ± 0.013,0.419 ± 0.07,0.213 ± 0.012,0.27 ± 0.03,0.4084 ± 0.0022,0.343 ± 0.014,–
Cc1cccc(C)c1NC1=NCCCS1 [Xylazine],0.236 ± 0.0094,0.284 ± 0.0052,0.247 ± 0.0072,0.208 ± 0.029,0.169 ± 0.0055,0.137 ± 0.006,0.298 ± 0.051,0.34 ± 0.11,0.209 ± 0.016,0.226 ± 0.022,0.424 ± 0.0078,0.352 ± 0.023,–
CC(CCc1ccccc1)NC(C)C(O)c1ccc(O)cc1 (stereo unspecified) [Nylidrin],0.215 ± 0.0087,0.297 ± 0.018,0.285 ± 0.013,0.167 ± 0.0039,0.16 ± 0.0093,0.144 ± 0.002,0.351 ± 0.062,0.495 ± 0.048,0.222 ± 0.027,0.243 ± 0.0092,0.404 ± 0.014,0.316 ± 0.013,–
